Results on 54 compounds are retold here after PMC4336329 (PLoS ONE, 2015).

The campaign covered roughly 310,000 compounds. About 14,000 (4.5%) showed an effect of 50% or more. Effects have a minus sign here. This is one part of a sample in which strong results are shown more often than they occur.
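Further: peak tail current of the secondary pulse compared with the same well before compound.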

Chain of human ether-à-go-go-related gene (hERG) potassium channel (Q12809 whole entry, looked up): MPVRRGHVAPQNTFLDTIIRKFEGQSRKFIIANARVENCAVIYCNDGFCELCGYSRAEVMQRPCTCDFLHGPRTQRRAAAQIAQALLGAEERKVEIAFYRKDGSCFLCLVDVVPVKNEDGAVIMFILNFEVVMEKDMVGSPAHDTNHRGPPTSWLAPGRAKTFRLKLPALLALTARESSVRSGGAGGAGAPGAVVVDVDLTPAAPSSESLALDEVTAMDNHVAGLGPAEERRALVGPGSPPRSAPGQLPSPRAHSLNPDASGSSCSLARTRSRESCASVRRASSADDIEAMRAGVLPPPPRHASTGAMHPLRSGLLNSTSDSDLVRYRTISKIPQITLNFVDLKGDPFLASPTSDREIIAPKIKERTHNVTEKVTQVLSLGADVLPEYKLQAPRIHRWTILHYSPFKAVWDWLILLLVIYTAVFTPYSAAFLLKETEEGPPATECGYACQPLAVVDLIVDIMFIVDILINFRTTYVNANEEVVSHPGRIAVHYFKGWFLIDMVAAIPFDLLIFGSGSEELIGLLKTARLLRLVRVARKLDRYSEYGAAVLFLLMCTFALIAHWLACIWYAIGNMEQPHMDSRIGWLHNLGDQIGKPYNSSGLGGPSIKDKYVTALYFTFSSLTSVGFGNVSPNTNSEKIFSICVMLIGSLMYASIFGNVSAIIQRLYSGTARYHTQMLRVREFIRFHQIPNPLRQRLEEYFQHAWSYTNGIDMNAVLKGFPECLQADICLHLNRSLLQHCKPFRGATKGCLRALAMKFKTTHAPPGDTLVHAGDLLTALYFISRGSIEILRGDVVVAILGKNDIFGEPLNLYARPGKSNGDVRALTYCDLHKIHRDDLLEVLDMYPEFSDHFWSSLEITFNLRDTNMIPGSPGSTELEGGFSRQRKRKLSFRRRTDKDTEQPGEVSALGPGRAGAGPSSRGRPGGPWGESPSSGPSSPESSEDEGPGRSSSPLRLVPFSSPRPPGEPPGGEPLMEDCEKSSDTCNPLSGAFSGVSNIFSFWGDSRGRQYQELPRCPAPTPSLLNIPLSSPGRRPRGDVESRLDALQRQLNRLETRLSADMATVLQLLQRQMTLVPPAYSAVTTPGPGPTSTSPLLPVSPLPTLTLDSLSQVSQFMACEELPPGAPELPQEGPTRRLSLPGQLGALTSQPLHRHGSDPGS

This assay has as its target human ether-à-go-go-related gene (hERG) potassium channel (human, UniProt Q12809). The experiment in a line: primary screen, population patch clamp on CHO cells stably expressing hERG; higher = less effect of the substance.
For the compound `CC(NC(=O)CSc1nc(=O)cc(N)n1CCc1ccccc1)c1ccccc1` (stereo not drawn), the “hERG current change (%, negative = inhibition) at 10uM” value is given as 1.91%.

Regarding `O=C(CNC(=O)c1ccc(Cl)cc1)c1ccccc1`, the “hERG current change (%, negative = inhibition) at 10uM” value is reported as -9.6%.

Consider `C=Cc1ccc(C(=O)N2CCCC(CCC(=O)N3CCN(c4ccccn4)CC3)C2)cc1` (stereo not drawn), for which the “hERG current change (%, negative = inhibition) at 10uM” value came to -4.57%.

Turning to `CN(C)P1(N(C)C)=Nc2c(c(N)nn2C)C(c2ccccc2)=N1`, the “hERG current change (%, negative = inhibition) at 10uM” value came to -6.87%.

Turning to `COc1ccc(CSc2nnnn2C)cc1F`, the “hERG current change (%, negative = inhibition) at 10uM” value is recorded as -6.74%.

As to `CCn1c(SCC(=O)Nc2ccc(C)cc2)nnc1-c1cnccn1`, the “hERG current change (%, negative = inhibition) at 10uM” value came to -31.8%.

In the case of `CCOc1ccc(S(=O)(=O)N2CCCC(C(=O)NCc3ccco3)C2)cc1` (stereo not drawn), the “hERG current change (%, negative = inhibition) at 10uM” value was -4.45%.

For `CCCCc1ccc(S(=O)(=O)NC2CCS(=O)(=O)C2)cc1` (stereo not drawn), the “hERG current change (%, negative = inhibition) at 10uM” value is on record as -2.26%.

Turning to `COc1ccc(S(=O)(=O)N2CCOCC2)cc1C(=O)Nc1cc(C)on1`, the “hERG current change (%, negative = inhibition) at 10uM” value is on record as 2.19%.

`CC(=O)Nc1ccc(S(=O)(=O)NCC2CCC(C(=O)N3CC(C)CC(C)C3)CC2)cc1` (stereo not drawn): the “hERG current change (%, negative = inhibition) at 10uM” value is reported as 5.39%.

Consider `CCOC(=O)c1c(C)nc(-c2ccccc2)nc1NC(=O)CC`, for which the “hERG current change (%, negative = inhibition) at 10uM” value is 1.29%.

Consider `CN(c1ccccc1)S(=O)(=O)c1ccc(Cl)c(C(=O)NCCc2c[nH]c3ccccc23)c1`, for which the “hERG current change (%, negative = inhibition) at 10uM” value was -15.8%.

Take `O=C(C1CC(=O)N(c2ccccc2)C1)N1CCN(c2ccccc2)CC1` (stereo not drawn): the “hERG current change (%, negative = inhibition) at 10uM” value is reported as -29%.

On to `O=C(O)C(Cc1ccc(Cl)cc1)NS(=O)(=O)c1ccc(Cl)cc1` (stereo not drawn), for which the “hERG current change (%, negative = inhibition) at 10uM” value stood at 27.1%.

Take `Cc1ccc(C2C=C(c3ccccc3)Nc3ncnn32)cc1` (stereo not drawn): the “hERG current change (%, negative = inhibition) at 10uM” value is reported as -64.7%.

As for `O=C1C2C3C=CC(C3)C2C(=O)N1c1ccc(-c2nc3ccccc3o2)cc1` (stereo not drawn), the “hERG current change (%, negative = inhibition) at 10uM” value is listed as 15.6%.

As for `Cc1ccc(NC(=O)c2sc3ncnc(N4CCN(c5ccccn5)CC4)c3c2C)c(C)c1`, the “hERG current change (%, negative = inhibition) at 10uM” value came out at -48.4%.

As to `CSc1ccccc1OCc1cc(C(=O)N2CCC(Oc3cccnc3)CC2)no1`, the “hERG current change (%, negative = inhibition) at 10uM” value was -37.4%.

With `CC[n+]1c(/C=C/N(C)c2ccccc2)oc2ccccc21.O=S(=O)([O-])CCO`, the “hERG current change (%, negative = inhibition) at 10uM” value is listed as 0.826%.

Take `C=CCNCCCCOc1c(Cl)cc(C)cc1Br.O=C(O)C(=O)O`: the “hERG current change (%, negative = inhibition) at 10uM” value was determined as -31.7%.

As to `COc1nnc(-c2ccc(N3CCOCC3)c(NC(C)=O)c2)c2ccccc12`, the “hERG current change (%, negative = inhibition) at 10uM” value is listed as -1.4%.

As to `COc1ccc(NC(=O)c2cccc(NC(=O)c3ccccc3)c2)cc1`, the “hERG current change (%, negative = inhibition) at 10uM” value was 2%.

Regarding `CCOC(=O)CNS(=O)(=O)c1cc(-c2nn(C)c(=O)c3ccccc23)ccc1C`, the “hERG current change (%, negative = inhibition) at 10uM” value is recorded as -52.8%.

With `O=C(COc1ncnc2ccccc12)Nc1ccc(S(=O)(=O)N2CCOCC2)cc1`, the “hERG current change (%, negative = inhibition) at 10uM” value is given as 9.94%.

As for `COc1ccc2oc(C(=O)OCC(=O)N3CCCC(C)C3)c(C)c2c1` (stereo not drawn), the “hERG current change (%, negative = inhibition) at 10uM” value is recorded as -39.4%.

Consider `CC1CCCN(CC(=O)Nc2cc(Cl)ccc2Oc2ccccc2)C1` (stereo not drawn), for which the “hERG current change (%, negative = inhibition) at 10uM” value is reported as 14.3%.

Take `C=CCn1c(SCC(=O)O)nc2sc(CC)cc2c1=O`: the “hERG current change (%, negative = inhibition) at 10uM” value is reported as 13.8%.

Turning to `COc1ccc(C2C(C(=O)N3CCCC3)c3cc(OC)c(OC)cc3C(=O)N2C)cc1OC` (stereo not drawn), the “hERG current change (%, negative = inhibition) at 10uM” value is on record as 0.414%.

Take `COc1ccc(CNC(=O)C23CN(Cc4ccccc4)CC2C(c2ccc([N+](=O)[O-])cc2)=NO3)cc1` (stereo not drawn): the “hERG current change (%, negative = inhibition) at 10uM” value was -40.5%.

With `N#Cc1c(N)sc2c1CCN(CCc1ccccc1)C2`, the “hERG current change (%, negative = inhibition) at 10uM” value is -50.5%.

In the case of `Cc1ccc(S(=O)(=O)N2CCN(c3ccc(C(=O)N4CCOCC4)cc3[N+](=O)[O-])CC2)cc1`, the “hERG current change (%, negative = inhibition) at 10uM” value was -59%.

As for `O=C(c1cc(COc2ccc(F)cc2Cl)on1)N1CCCCCCC1`, the “hERG current change (%, negative = inhibition) at 10uM” value stood at 0.909%.

Take `CCCCn1nnc(NC(=O)c2ccc([N+](=O)[O-])cc2Cl)n1`: the “hERG current change (%, negative = inhibition) at 10uM” value was -31.1%.

In the case of `CCOC(=O)C1(CCc2ccccc2)CCN(Cc2ccc(O)cc2)CC1`, the “hERG current change (%, negative = inhibition) at 10uM” value is recorded as -83.4%.

As for `CCOc1ccc(-c2nc(C#N)c(N3CCN(CC)CC3)o2)cc1`, the “hERG current change (%, negative = inhibition) at 10uM” value stood at -47.3%.

As to `Cc1nn(-c2ccc(F)cc2)c(Cl)c1C(=O)OC(C)C(=O)N(C)C1CCCCC1` (stereo not drawn), the “hERG current change (%, negative = inhibition) at 10uM” value was -59%.

As to `CN1CCCN(Cc2nc(-c3cccc(C(F)(F)F)c3)no2)CC1`, the “hERG current change (%, negative = inhibition) at 10uM” value was -60.2%.

For `Cc1ccc(C(=O)N/C(=C/c2cccc([N+](=O)[O-])c2)C(=O)NC(C)C)cc1`, the “hERG current change (%, negative = inhibition) at 10uM” value is given as -51.8%.

With `CN(CC(=O)Nc1ccc(Cl)c(Cl)c1)C1CCCCC1.O=C(O)C(=O)O`, the “hERG current change (%, negative = inhibition) at 10uM” value turned out to be -7.28%.

As for `CCN1CCN(C(=O)COc2ccc3c(c2)C(=O)CC2(CCN(C(C)=O)CC2)O3)CC1`, the “hERG current change (%, negative = inhibition) at 10uM” value is on record as 20.5%.

As to `COc1ccc(/C=C(\NC(=O)c2ccc(C)cc2)C(=O)N2CCCCC2)cc1`, the “hERG current change (%, negative = inhibition) at 10uM” value is listed as -55.2%.

Regarding `Cc1cccc(-c2nnn(Cc3nnc(NC(=O)c4ccccc4)s3)n2)c1`, the “hERG current change (%, negative = inhibition) at 10uM” value is 4.02%.

For the compound `O=C(CNCc1ccco1)Nc1cc(S(=O)(=O)N2CCOCC2)ccc1N1CCCC1`, the “hERG current change (%, negative = inhibition) at 10uM” value is reported as -14.4%.

As to `COc1ccc(C(=O)NCc2nnc(SCCOc3ccccc3)n2C)cc1`, the “hERG current change (%, negative = inhibition) at 10uM” value was determined as -15.5%.

Take `CCCNC(=S)NC1CC2CCC(C1)N2Cc1ccccc1` (stereo not drawn): the “hERG current change (%, negative = inhibition) at 10uM” value is on record as -35.7%.

Turning to `O=C(COC(=O)c1cccc(Cl)c1)Nc1cc(Cl)ccc1Oc1ccccc1`, the “hERG current change (%, negative = inhibition) at 10uM” value is 15.1%.

For `Cc1ccc(NC(=O)CCNC(=O)c2ccc([N+](=O)[O-])cc2)cc1S(=O)(=O)N(C)C`, the “hERG current change (%, negative = inhibition) at 10uM” value is -66.9%.

Turning to `Clc1ccc(-c2nc3nc4ccccc4nc3n2Cc2ccco2)cc1`, the “hERG current change (%, negative = inhibition) at 10uM” value was determined as -12.3%.

In the case of `NC(=O)c1cc2n(n1)C(C(F)(F)F)CC(c1ccco1)N2` (stereo not drawn), the “hERG current change (%, negative = inhibition) at 10uM” value is listed as -7.54%.

For the compound `CCOc1ccc(Cl)cc1CNCCc1ccccc1F.Cl`, the “hERG current change (%, negative = inhibition) at 10uM” value is listed as -59.8%.

With `CCCCCn1c(N2CCC(Cc3ccccc3)CC2)nc2c1c(=O)[nH]c(=O)n2C`, the “hERG current change (%, negative = inhibition) at 10uM” value was -11%.

Turning to `O=C(Cn1nc(CNc2ccc(Cl)cc2)[n+]2c1CCCCC2)c1ccccc1.[Br-]`, the “hERG current change (%, negative = inhibition) at 10uM” value is 9.17%.

`CCNc1nc(NC(C)C)nc(N(C#N)CCOc2ccccc2)n1`: the “hERG current change (%, negative = inhibition) at 10uM” value turned out to be -26%.

As to `O=C1CN(C(=O)c2ccccc2Br)C(c2ccc(F)cc2)c2cc(F)ccc2N1` (stereo not drawn), the “hERG current change (%, negative = inhibition) at 10uM” value was -61.6%.
